Experimental findings from PubChem BioAssay (Tox21) are described below.

Several values for one entry are separate records, joined by “and”; a condition that tells them apart may be missing. Equal entries are not always repeated. Results filed as inconclusive are left out. Where a call stands in place of a potency, no number is given. Activity calls are given as the source filed them. Calls follow the shape of the dose curve; as a rule, active = well fitted cell-killing curve with a large enough effect in the repeat runs; inconclusive = weak or mixed curves, or effect the other way; inactive = flat fitted curve, though single readings scatter.
Potency is read from the fitted curve at half-maximal effect.

The nature of this experiment: qHTS assay to identify small molecule antagonists of the constitutive androstane receptor (CAR) signaling pathway - cell viability counter screen (AID 1224837). Also: nearly all actives have a fitted effect of over 45% in size. The following applies: HepG2-CYP2B6-hCAR viability, CellTiter-Fluor, 23 h, co-treated with 50 nM CITCO; series mostly up to 92.4 µM; activity change, negative = cytotoxicity: at the top concentration. The text has this: National Center for Advancing Translational Sciences [NCATS]
NIH Chemical Genomics Center [NCGC]
U.S. Environmental Protection Agency [EPA]
National Institutes of Environmental Health Sciences [NIEHS]
National Toxicology Program [NTP]
U.S. Food and Drug Administration [FDA]
The constitutive androstane receptor (CAR) is a nuclear receptor which regulates multiple drug metabolizing enzymes (DMEs) and transporters. Activating CAR will generally increase the transcription and subsequent translation of CYP2B6 and CYP3A4. These two DMEs represent about 50% of the drug metabolizing potential in the body. When CAR is deactivated, the metabolizing potential in the body will decrease, subsequently increasing the toxicity in the body or lowering the therapeutic potential of a pro-drug. Recently, there have also been studies performed indicating CARs role in energy metabolism and cancer therapy. Therefore, inhibiting CARs activity could have a potential effect on diabetes and cancer. Identifying environmental toxins and compounds which modulate CAR, through the use of the Tox21 10K compound collection, will be an important step in determining the toxicity and potential therapeutic effects these factors will have on the human body. To differentiate true CAR antagonists from cytotoxic substances, the assay is multiplexed with a cell viability assay.
Tox21 Assay Protocol Summary:
A double-stable (hCAR and CYP2B6-2.2kb) transfected cell line, derived from human hepatoma (HepG2) cells, was utilized for the duration of the quantitative high-throughput screens. The HepG2-CYP2B6-hCAR cells were dispensed at 2500 cells/4 uL/well in 1536-well white solid bottom plates using a Multidrop Combi. After the assay plates were incubated at 37 C/5% CO2 for 4 hrs, 23 nL of compounds at 15 concentrations (from 5-48 columns) or positive control (from 1 to 4 columns) were transferred to the assay plates using a Pintool station. One uL of CITCO (final concentration = 50 nM) was added, using a Flying Reagent Dispenser, inside each well. After a 23 hr incubation period at 37 C/5% CO2, 1 uL of CellTiter-Fluor reagent was added into each well of the assay plates using a Flying Reagent Dispenser. The fluorescence intensity in the plates was then measured using a ViewLux plate reader.
(Quantitative high-throughput screening tests each substance at several concentrations.)
As to `O=S1(=O)OC(c2ccc(O)cc2)(c2ccc(O)cc2)c2ccccc21`, the Potency is 27.3 µM (active) and 13.3 µM (active).

For `CCCCCCCCCCCC[N+](C)(C)Cc1ccccc1`, the Potency is 47.6 µM (active) and 23.7 µM (active).

`CC(O)(P(=O)(O)O)P(=O)(O)O`: the Potency result is “inactive”.

In the case of `C[C@](N)(Cc1ccc(O)c(O)c1)C(=O)O`, the Potency entry was “inactive”.

As to `COc1cccc(O)c1O`, the “activity change, negative = cytotoxicity” value was -16.3% (inactive).

Turning to `CCCCC1(COC(=O)CCC(=O)O)C(=O)N(c2ccccc2)N(c2ccccc2)C1=O`, the Potency entry was “inactive”.

Take `O=CC(=O)c1ccccc1`: the “activity change, negative = cytotoxicity” value was -15% (inactive).

As to `COc1ccc2c(c1)c(CC(=O)O)c(C)n2C(=O)c1ccc(Cl)cc1`, the Potency entry is “inactive”.

As to `COc1ccc(OC(F)(F)F)cc1CN[C@H]1CCCN[C@H]1c1ccccc1`, the Potency is 54.5 µM (active).

In the case of `O=C1c2c(O)cccc2Cc2cccc(O)c21`, the Potency result is “inactive”.

As for `Cc1cc(C)nc(NS(=O)(=O)c2ccc(N)cc2)n1`, the Potency entry was “inactive”.

For `CC(=O)CC(c1ccccc1)c1c(O)c2ccccc2oc1=O` (stereo not given), the Potency entry is “inactive”.

For `Cc1ccc(S(=O)(=O)O)cc1`, the Potency entry is “inactive”.

For `CC(C)NCC(O)c1ccc(O)c(O)c1` (stereo not given), the Potency entry was “inactive”.

As for `CN1[C@@H]2CC(OC(=O)[C@H](CO)c3ccccc3)C[C@H]1[C@@H]1O[C@@H]12` (stereo not given in full), the Potency result was “inactive”.

For the compound `Cc1ncc([N+](=O)[O-])n1CCO`, the Potency entry is “inactive”.

With `NC(=O)c1cccnc1`, the Potency result was “inactive”.

`CC12CCC(CC1)C(C)(C)O2`: the Potency entry was “inactive”.

For `CN(C)CCOC(c1ccccc1)c1ccccc1`, the Potency entry was “inactive”.

With `CCN(Cc1c(F)cccc1Cl)c1c([N+](=O)[O-])cc(C(F)(F)F)cc1[N+](=O)[O-]`, the “activity change, negative = cytotoxicity” value was -14% (inactive).

In the case of `CN[C@H]1CC[C@@H](c2ccc(Cl)c(Cl)c2)c2ccccc21`, the “activity change, negative = cytotoxicity” value is -0.388% [at 42.5 µM] (inactive).

As to `CC(C)c1c(C(=O)Nc2ccccc2)c(-c2ccccc2)c(-c2ccc(F)cc2)n1CC[C@@H](O)C[C@@H](O)CC(=O)O`, the Potency entry was “inactive”.

For `CN1CCc2cccc3c2[C@H]1Cc1ccc(O)c(O)c1-3`, the Potency was 49.1 µM (active) and 22.8 µM (active).

As to `CCCCCCc1ccc(O)cc1O`, the Potency result was “inactive”.

In the case of `Nc1ccc(S(N)(=O)=O)cc1`, the Potency entry was “inactive”.

Turning to `CCOC(N)=O`, the Potency result is “inactive”.

As to `CCCC[P+](CCCC)(CCCC)CCCC`, the Potency entry is “inactive”.

For the compound `F[B-](F)(F)F`, the Potency result was “inactive”.

Regarding `CCN(CC)C(=O)c1cccc(C)c1`, the Potency result was “inactive”.

As for `NC(CO)(CO)CO`, the Potency entry is “inactive”.

In the case of `CN(C)C(=S)SC(=S)N(C)C`, the Potency is 1.57 µM (active) and 1.72 µM (active) and 2.37 µM (active).

For the compound `C=C(C)C(=O)OCC(C)O` (stereo not given), the Potency entry is “inactive”.

Turning to `CNNCc1ccc(C(=O)NC(C)C)cc1`, the Potency result is “inactive”.

On to `Cc1ncc([N+](=O)[O-])n1C`, for which the Potency entry is “inactive”.

As to `CC(C)C(=O)Nc1ccc([N+](=O)[O-])c(C(F)(F)F)c1`, the Potency result was “inactive”.

On to `Cc1cc(=O)oc2cc(O)ccc12`, for which the Potency entry is “inactive”.

With `C1=CC2C3C=CC(C3)C2C1` (stereo not given), the “activity change, negative = cytotoxicity” value is 1.88% (inactive).

For `C/C=C/C=C/C(=O)O`, the Potency result was “inactive”.

For the compound `COc1ccc2cc(S(=O)(=O)N[C@H](CC(=O)N[C@H](Cc3ccc(CN4[C@H](C)CCC[C@@H]4C)cc3)C(=O)N(C)C(C)C)c3ccc4c(c3)OCO4)ccc2c1`, the Potency is 25.8 µM (active).

In the case of `CCCCNC(=O)NS(=O)(=O)c1ccc(C)cc1`, the Potency entry is “inactive”.
